Experiment [1] is described as follows: compounds binding Alexa647 anti-His antibody – biochemical, small-molecule microarray, 635 nm fluorescence, artefact control for SMM control protein annotation, primary screen (AID 1128).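 Also: score merges feature fluorescence with signal-to-noise for each printed compound spot.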 The settings on record: higher = more signal.
In experiment [2] the test system is Human papillomavirus type 1a E7 protein (residues 1-88). Kind of experiment: HPV1a E7 small-molecule binders, primary screen, biochemical, small-molecule microarray, residues 1-88, 635 nm (AID 1129). Particulars: small-molecule microarray binding, fluorescence 635 nm; higher = more signal.
In experiment [3] the target is Focal adhesion kinase 1 (Homo sapiens) (UniProt Q05397). Kind of experiment: PTK2 protein binding on printed compound slides – biochemical, small-molecule microarray, 635/667 nm fluorescence, BSA, DTT, primary screen (AID 1130).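 Also: composite of spot emission at 667 nm and signal to noise over triplicate slides.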 Particulars: 635 nm fluorescence, higher = more signal.
Chain of Focal adhesion kinase 1 (Homo sapiens) (Q05397 whole entry, looked up): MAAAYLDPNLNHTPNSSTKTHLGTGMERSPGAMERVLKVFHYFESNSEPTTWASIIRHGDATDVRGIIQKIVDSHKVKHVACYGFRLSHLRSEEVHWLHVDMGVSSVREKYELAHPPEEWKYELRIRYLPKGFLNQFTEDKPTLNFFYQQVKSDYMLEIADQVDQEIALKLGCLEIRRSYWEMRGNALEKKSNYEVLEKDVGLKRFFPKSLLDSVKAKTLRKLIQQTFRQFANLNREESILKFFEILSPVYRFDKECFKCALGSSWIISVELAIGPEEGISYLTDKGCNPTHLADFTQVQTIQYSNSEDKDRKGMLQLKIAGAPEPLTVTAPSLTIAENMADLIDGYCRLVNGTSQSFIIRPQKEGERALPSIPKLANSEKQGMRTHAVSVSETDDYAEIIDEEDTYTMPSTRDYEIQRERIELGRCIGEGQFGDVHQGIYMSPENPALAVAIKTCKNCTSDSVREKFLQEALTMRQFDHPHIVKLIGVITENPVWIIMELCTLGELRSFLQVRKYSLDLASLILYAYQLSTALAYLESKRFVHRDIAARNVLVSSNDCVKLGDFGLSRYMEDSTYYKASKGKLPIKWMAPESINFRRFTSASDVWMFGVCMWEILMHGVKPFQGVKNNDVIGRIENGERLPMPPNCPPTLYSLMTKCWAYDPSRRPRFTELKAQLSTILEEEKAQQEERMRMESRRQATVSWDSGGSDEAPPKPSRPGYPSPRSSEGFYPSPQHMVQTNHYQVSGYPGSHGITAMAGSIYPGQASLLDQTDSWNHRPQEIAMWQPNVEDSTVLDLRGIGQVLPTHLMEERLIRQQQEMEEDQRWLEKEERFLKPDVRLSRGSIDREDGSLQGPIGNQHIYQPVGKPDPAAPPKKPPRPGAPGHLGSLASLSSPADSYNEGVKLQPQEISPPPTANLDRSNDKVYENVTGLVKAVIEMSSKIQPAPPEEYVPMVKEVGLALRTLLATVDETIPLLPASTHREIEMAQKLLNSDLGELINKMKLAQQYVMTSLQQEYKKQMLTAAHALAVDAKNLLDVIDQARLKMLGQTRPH
Experiment [4] relates to Fibrinogen (Alexa647-labelled). Kind of experiment: Alexa647-fibrinogen binding to printed small molecules – biochemical, small-molecule microarray, 635/667 nm fluorescence, artefact control for SMM control-protein annotation, profiling panel (AID 1131).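 Also: z-score merges 667 nm fluorescence with per-spot signal-to-noise over triplicate slides.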 The settings on record: fibrinogen-A647 binding fluorescence, higher = more signal.
The target of experiment [5] is Follistatin (Homo sapiens) (UniProt P19883). The experiment in a line: FST protein binding to printed compounds – biochemical, small-molecule microarray, 635/667 nm fluorescence, primary screen (AID 1132). The settings on record: 635 nm fluorescence, higher = more signal.
Chain of Follistatin (Homo sapiens) (P19883 whole entry, looked up): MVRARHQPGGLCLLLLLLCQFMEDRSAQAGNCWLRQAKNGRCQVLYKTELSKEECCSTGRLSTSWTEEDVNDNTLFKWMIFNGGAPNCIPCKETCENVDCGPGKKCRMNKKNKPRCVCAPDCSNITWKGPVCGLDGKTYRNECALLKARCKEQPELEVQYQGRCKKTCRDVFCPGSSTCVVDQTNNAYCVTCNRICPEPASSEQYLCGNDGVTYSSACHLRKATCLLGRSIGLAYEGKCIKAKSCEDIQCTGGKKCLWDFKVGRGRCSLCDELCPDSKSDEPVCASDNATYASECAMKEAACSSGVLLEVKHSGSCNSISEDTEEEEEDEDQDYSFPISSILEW
In experiment [6] the target is Fibroblast growth factor 2 (Homo sapiens) (UniProt P09038). The experiment in a line: basic fibroblast growth factor binding to printed compounds – biochemical, small-molecule microarray, 635/667 nm fluorescence, primary screen (AID 1133). Particulars: FGF2, fluorescence 635/667, higher = more signal.
Chain of Fibroblast growth factor 2 (Homo sapiens) (P09038 whole entry, looked up): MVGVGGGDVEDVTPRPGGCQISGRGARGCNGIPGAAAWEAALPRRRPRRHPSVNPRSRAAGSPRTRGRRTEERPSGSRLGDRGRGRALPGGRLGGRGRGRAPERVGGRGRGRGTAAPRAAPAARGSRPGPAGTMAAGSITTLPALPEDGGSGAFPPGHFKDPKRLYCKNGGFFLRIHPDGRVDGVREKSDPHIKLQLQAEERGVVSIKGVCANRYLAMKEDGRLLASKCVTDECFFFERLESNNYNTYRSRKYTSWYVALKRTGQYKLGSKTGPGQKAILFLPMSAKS
A short description of experiment [7]: JC-1 mitochondrial potential readout, lung cancer cells – cell-based, A549, JC-1 fluorescence, basal, 24 h, 100 nL, profiling panel (AID 1138).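 Also: A549 lung adenocarcinoma cells under basal conditions with no added stimulus; test concentration not given here.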 Particulars: higher = more signal.
The subject of another experiment is Lefty1. Kind of experiment: Lefty1 protein binding to printed compounds – biochemical, small-molecule microarray, 635/667 nm fluorescence, primary screen (AID 1139). Particulars: fluorescence 635/667, higher = more signal.
For experiment [8], the system named is wheat germ agglutinin (Triticum aestivum), Alexa647-labelled. The experiment in a line: Alexa647-WGA lectin binding to printed small molecules – biochemical, small-molecule microarray, 635/667 nm fluorescence, artefact control for SMM control-protein annotation, profiling panel (AID 1140).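 Also: score merges 667 nm feature emission with signal to noise over triplicate slides.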 Particulars: WGA-A647 binding, 635 nm fluorescence, higher = more signal.

Experiment [9] deals with Luciferin 4-monooxygenase (Photinus pyralis) (UniProt P08659). The experiment in a line: inhibition of purified Photinus pyralis luciferase – biochemical, luminescence, purified enzyme, 2006 set, primary screen (AID 1141).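 Also: cell-free assay with purified firefly luciferase at 100 ng per well in PBS; test concentration not given here.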 The settings on record: purified firefly luciferase, SteadyGlo luminescence, 30 min; higher = more signal, called active from +8 up or from −8 down.
Chain of Luciferin 4-monooxygenase (Photinus pyralis) (P08659 whole entry, looked up): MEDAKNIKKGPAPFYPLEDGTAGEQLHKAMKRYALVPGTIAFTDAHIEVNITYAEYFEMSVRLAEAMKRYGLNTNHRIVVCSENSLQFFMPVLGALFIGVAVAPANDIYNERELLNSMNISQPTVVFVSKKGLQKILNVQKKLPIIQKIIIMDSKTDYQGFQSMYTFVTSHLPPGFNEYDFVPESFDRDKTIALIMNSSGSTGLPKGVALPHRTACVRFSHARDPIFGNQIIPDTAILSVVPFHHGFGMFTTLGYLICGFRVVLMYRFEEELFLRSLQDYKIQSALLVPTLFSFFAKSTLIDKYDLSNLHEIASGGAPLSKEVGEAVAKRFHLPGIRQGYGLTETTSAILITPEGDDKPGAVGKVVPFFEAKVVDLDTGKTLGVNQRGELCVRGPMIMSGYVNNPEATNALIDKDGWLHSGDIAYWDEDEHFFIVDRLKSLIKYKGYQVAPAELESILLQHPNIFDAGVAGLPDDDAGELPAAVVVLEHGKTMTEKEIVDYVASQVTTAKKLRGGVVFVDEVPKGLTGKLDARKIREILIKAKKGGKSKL
Experiment [10] has as its system Wnt5a (protein binding on small-molecule microarray). Kind of experiment: small molecules binding Wnt5a protein – biophysical, small-molecule microarray, 635/667 nm fluorescence, primary screen (AID 1142).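 Also: fluorescence read at 667 nm with signal to noise per printed feature.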 Particulars: 635 nm fluorescence, higher = more signal.
Experiment [11] in a line: ATP-based viability of Huh7 replicon cells – cell-based, CellTiter-Glo luminescence, basal, 48 h, cytotoxicity control for HCV replication inhibitor project, primary screen (AID 1143).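 Also: Huh7 hepatoma cells carrying a hepatitis C replication reporter with no stimulus; test concentration not given here.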 The settings on record: higher = more signal, called active from +8 up or from −8 down. (In general: Replicon systems follow genome replication, usually without infectious particles.)
Experiment [12] is described as follows: Pseudomonas biofilm growth suppression – PAO1 strain, BacTiter-Glo luminescence, LB-PBS, primary screen (AID 1144). The settings on record: P. aeruginosa PAO1 biofilm, 12 h, higher = more signal.
The nature of experiment [13]: basal CRE-LacZ reporter activity in PC12 – cell-based, unstimulated, primary screen (AID 1145). The settings on record: no forskolin, luminescence, 4.5 h, higher = more signal, called active from +8 up or from −8 down.
Experiment [14] is described as follows: forskolin-driven CRE-LacZ activity in PC12 – cell-based, CRE-LacZ reporter, forskolin-stimulated, primary screen (AID 1146).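 Also: PC12 cells with 6xCRE LacZ reporter stimulated by forskolin 10 µM; beta-galactosidase reporter signal reflecting CREB driven transcription.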 The settings on record: luminescence, 4.5 h, higher = more signal, called active from +8 up or from −8 down.
Experiment [15] concerns the target Streptavidin (Streptomyces avidinii) (UniProt P22629). The experiment in a line: compounds binding control protein streptavidin – biophysical, small-molecule microarray, 635/667 nm fluorescence, artefact control for SMM compound annotation, primary screen (AID 1147).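 Also: signal reflects streptavidin binding to arrayed compounds as a control protein.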 The settings on record: higher = more signal.
Experiment [16] can be described thus: probe aInhba binding on compound microarray – biochemical, small-molecule microarray, 635/667 nm fluorescence, primary screen (AID 1148).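 Also: score merges 667nm spot fluorescence with signal-to-noise for antibody binding to printed compounds.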 The settings on record: higher = more signal.
For experiment [17], the target named is Torsin-1A (Homo sapiens) (UniProt O14656). The experiment in a line: TOR1A wild-type binding on microarray – cell lysate, small-molecule microarray, lysate, 635/667 nm, primary screen (AID 1149). The settings on record: COS7 hTOR1A-WT lysate, 635 nm fluorescence, higher = more signal.
Chain of Torsin-1A (Homo sapiens) (O14656 whole entry, looked up): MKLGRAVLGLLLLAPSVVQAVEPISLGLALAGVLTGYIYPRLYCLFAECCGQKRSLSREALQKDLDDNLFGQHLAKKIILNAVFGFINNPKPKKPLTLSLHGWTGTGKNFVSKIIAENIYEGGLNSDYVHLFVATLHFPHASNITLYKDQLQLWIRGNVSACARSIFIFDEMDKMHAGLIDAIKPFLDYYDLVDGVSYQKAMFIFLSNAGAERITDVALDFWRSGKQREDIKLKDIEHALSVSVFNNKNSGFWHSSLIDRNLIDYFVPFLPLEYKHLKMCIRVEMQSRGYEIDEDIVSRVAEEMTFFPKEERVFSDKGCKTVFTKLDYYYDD
For experiment [18] the target is unchanged. Kind of experiment: torsin A mutant lysate binding on microarrays – cell lysate, small-molecule microarray, COS7 lysate, 635/667 nm fluorescence, primary screen (AID 1150).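 Also: score pools 667 nm emission and signal to noise measuring lysate protein binding.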 Particulars: COS7 hTOR1A mutant lysate, 635 nm fluorescence, higher = more signal.
For experiment [19], the system named is Sonic hedgehog protein (Shh). The experiment in a line: Sonic hedgehog microarray binding compounds – biochemical, small-molecule microarray, 635/667 nm fluorescence, primary screen (AID 1151).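 Also: Shh protein binding to compounds spotted on small-molecule microarray slides; score combines spot fluorescence intensity with signal-to-noise across triplicate slides.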 The settings on record: 635 nm fluorescence, higher = more signal.

The source made the active and inactive calls. Unless noted, no rule for the calls is given here.

Chain of Streptavidin (Streptomyces avidinii) (P22629 whole entry, looked up): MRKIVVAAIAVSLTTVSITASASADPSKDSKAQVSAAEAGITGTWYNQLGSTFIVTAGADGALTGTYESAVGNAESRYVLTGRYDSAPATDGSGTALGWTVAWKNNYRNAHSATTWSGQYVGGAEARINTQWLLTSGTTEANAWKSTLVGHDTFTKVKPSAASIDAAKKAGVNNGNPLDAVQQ

`COc1ccc(C(O)C2C=CC3C(=O)N(c4ccccc4)C(=O)C3N2Nc2ccccc2F)c2ccccc12` (stereo not given): the composite z-score in experiment [1] was 1.95; in [2], 1.23; in experiment [3] it was 1.03; in experiment [4], 0.995; in [5], 1.33; in [6], 0.716. In addition, the composite z-score in the experiment on Lefty1 was -0.111; in experiment [8], 1.29; in experiment [10] it was 0.936; in experiment [15], 2.38; in [16], 1.11; with Torsin-1A (Homo sapiens) [17], 0.163. The composite z-score with Torsin-1A (Homo sapiens) [18] is 0.273; in [19] it was 0.824. In addition, the z-score was -0.646 in [7]; -1.77 (inactive) in experiment [9]; -0.225 (inactive) in experiment [11]; -1.21 (inactive) in experiment [12]; 0.629 (inactive) in experiment [13]; -0.813 (inactive) in experiment [14].
`CN(C)C(=O)[C@]1(CCS(=O)(=O)c2ccccc2)N=C(c2ccc(OCCCO)cc2)O[C@@H]1c1ccccc1CN=[N+]=[N-]`: the composite z-score in experiment [1] was 2.64; in [2], 1.26; in experiment [3], 1.08; in [4] it was 0.994; in [5], 0.983; in experiment [6], 1.45. The composite z-score with Lefty1 was -0.421; in [8], 0.774; in experiment [10], 0.485; in experiment [15] it was 1.54; in experiment [16], -0.0332; in the experiment with Torsin-1A (Homo sapiens) [17] it was 0.408. The results for the composite z-score (in the experiment with Torsin-1A (Homo sapiens) [18]; in [19]) were 0.927 and -0.405, respectively. Further, the z-score in experiment [7] was -0.381; in experiment [9], -0.345 (inactive); in [11], -0.915 (inactive); in experiment [12], -0.813 (inactive); in experiment [13], 0.0686 (inactive); in experiment [14] it was 0.236 (inactive).
As for `[N-]=[N+]=NCc1ccccc1[C@H]1OC(c2ccc(OCCCO)cc2)=N[C@@]1(Cc1ccccc1N=[N+]=[N-])C(=O)N1CCOCC1`, the composite z-score in [1] is 0.574; in experiment [2] it was 1.21; in experiment [3], 0.993; in experiment [4], 1.04; in experiment [5], 0.526; in [6], -0.335. For the same molecule, the composite z-score amounted to 0.0349 in the experiment with Lefty1; 1.07 in [8]; 0.135 in [10]; 1.24 in [15]; 0.222 in [16]; 0.249 in the experiment with Torsin-1A (Homo sapiens) [17]. The figures for the composite z-score (with Torsin-1A (Homo sapiens) [18]; in experiment [19]) were 0.488 and -1.15, respectively. The z-score in [7] was 0.704; in experiment [9], -2.44 (inactive); in experiment [11] it was -3.35 (inactive); in [12], -0.149 (inactive); in experiment [13] it was 2.61 (inactive); in experiment [14] it was -0.529 (inactive).
In the case of `C=CC[C@H](OC(=O)Nc1ccc(SC)cc1)c1ccc(O)c(F)c1`, the composite z-score is 0.434 in [1]; 0.294 in experiment [2]; -0.502 in experiment [3]; -0.0381 in experiment [4]; 0.137 in [5]; 0.244 in experiment [6]. The composite z-score in the experiment on Lefty1 is -0.173; in [8] it was 0.541; in experiment [10], -0.171; in [15] it was -0.588; in experiment [16], -0.285; in the experiment with Torsin-1A (Homo sapiens) [17], -0.135. Also, the composite z-score in the experiment with Torsin-1A (Homo sapiens) [18] is -0.151; in experiment [19] it was 0.988. Further, the z-score in [7] is -1.34; in experiment [9], -1.83 (inactive); in experiment [11] it was -0.489 (inactive); in experiment [12], -0.459 (inactive); in [13] it was 0.31 (inactive); in [14], 5.56 (inactive).
With `CC(=O)NCCCC[C@@H]1NC(=O)[C@H]2C[C@@H](C(=O)O)[C@@H](c3cccc(OCCO)c3)N2C1=O`, the composite z-score in experiment [1] amounted to 0.246; in [2] it was 1.21; in experiment [3], 0.398; in [4], 0.984; in experiment [5], 1.29; in experiment [6] it was 1.12. Further, the composite z-score with Lefty1 was 1.13; in experiment [8], 0.946; in [10] it was 0.847; in experiment [15], 1.62; in experiment [16], -0.153; with Torsin-1A (Homo sapiens) [17] it was 1.33. Also, the results for the composite z-score (with Torsin-1A (Homo sapiens) [18]; in experiment [19]) were 1.24 and 1.59, respectively. Also, the z-score in experiment [7] was -0.253; in experiment [9], 0.102 (inactive); in experiment [11] it was -0.353 (inactive); in [12], -0.814 (inactive); in experiment [13], 1.94 (inactive); in [14], 0.0364 (inactive).

Source of the values: PubChem BioAssay.
